From the supplement of paper PMC4466140

B1: unnamed (peptide)
chain: PSTMDFPKLPSFQNS
B2: unnamed (peptide)
chain: VPPVPLPFGIPPFPM
B3: unnamed (peptide)
chain: VATSTSPKLPPRGKQ

molecular target: AgAbp1; assay: SPOT peptide array binding signal intensity (averaged, normalized) (arbitrary units (background-subtracted, floor 0; scale differs between SH3 domains)); higher = stronger binding of the SH3 domain to the peptide
Summary of the method: (§1)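 The binding signal is the normalized, background-subtracted spot intensity averaged over replicates; its arbitrary units differ between domains. It was obtained by incubating 10 μg/ml GST-fused SH3 domains from four yeast species overnight at 4°C in TBS-based blocking buffer on cellulose membranes with synthetic 15-mer peptides, cysteines replaced by serines, then detecting with anti-GST antibody, HRP anti-mouse secondary and luminol.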

Binder | SPOT peptide array binding signal intensity
B1 | 3
B2 | 3
B3 | 3

molecular target: AgBbc1; assay: as above
Summary of the method: as §1

Binder | SPOT peptide array binding signal intensity
B1 | 10.5
B2 | ≤ 0
B3 | 548

molecular target: AgBem1-D1; assay: as above
Summary of the method: as §1

Binder | SPOT peptide array binding signal intensity
B1 | 88.5
B2 | 288
B3 | 8.5

molecular target: AgBzz1-D1; assay: as above
Summary of the method: as §1

Binder | SPOT peptide array binding signal intensity
B1 | 13
B2 | 6
B3 | 84

molecular target: AgBzz1-D2; assay: as above
Summary of the method: as §1

Binder | SPOT peptide array binding signal intensity
B1 | ≤ 0
B2 | 10
B3 | 100

molecular target: AgCyk3; assay: as above
Summary of the method: as §1

Binder | SPOT peptide array binding signal intensity
B1 | ≤ 0
B2 | ≤ 0
B3 | ≤ 0

molecular target: AgFus1; assay: as above
Summary of the method: as §1

Binder | SPOT peptide array binding signal intensity
B1 | 347
B2 | ≤ 0
B3 | 5

molecular target: AgHof1; assay: as above
Summary of the method: as §1

Binder | SPOT peptide array binding signal intensity
B1 | 63.2
B2 | 338
B3 | 9.5

molecular target: AgHse1; assay: as above
Summary of the method: as §1

Binder | SPOT peptide array binding signal intensity
B1 | 198
B2 | 51
B3 | 24

molecular target: AgLsb1; assay: as above
Summary of the method: as §1

Binder | SPOT peptide array binding signal intensity
B1 | 0.5
B2 | 2
B3 | 290

molecular target: AgLsb4; assay: as above
Summary of the method: as §1

Binder | SPOT peptide array binding signal intensity
B1 | 6
B2 | ≤ 0
B3 | 4510

molecular target: AgMyo5; assay: as above
Summary of the method: as §1

Binder | SPOT peptide array binding signal intensity
B1 | 13.5
B2 | 720
B3 | ≤ 0

molecular target: AgNbp2; assay: as above
Summary of the method: as §1

Binder | SPOT peptide array binding signal intensity
B1 | 179
B2 | 5
B3 | 4

molecular target: AgRvs167; assay: as above
Summary of the method: as §1

Binder | SPOT peptide array binding signal intensity
B1 | 3.5
B2 | ≤ 0
B3 | 745

molecular target: AgSho1; assay: as above
Summary of the method: as §1

Binder | SPOT peptide array binding signal intensity
B1 | 376
B2 | 4
B3 | 18

molecular target: AgSla1-D1-D2; assay: as above
Summary of the method: as §1

Binder | SPOT peptide array binding signal intensity
B1 | ≤ 0
B2 | 4
B3 | 3.5

molecular target: AgSla1-D3; assay: as above
Summary of the method: as §1

Binder | SPOT peptide array binding signal intensity
B1 | 0.5
B2 | 5.75
B3 | 1.5

molecular target: CaAbp1-D1; assay: as above
Summary of the method: as §1

Binder | SPOT peptide array binding signal intensity
B1 | 0.5
B2 | 8
B3 | 87

molecular target: CaAbp1-D2; assay: as above
Summary of the method: as §1

Binder | SPOT peptide array binding signal intensity
B1 | 43.5
B2 | 11
B3 | 79.5

molecular target: CaBbc1; assay: as above
Summary of the method: as §1

Binder | SPOT peptide array binding signal intensity
B1 | 34.5
B2 | 2.5
B3 | 521

molecular target: CaBem1-D1; assay: as above
Summary of the method: as §1

Binder | SPOT peptide array binding signal intensity
B1 | 54
B2 | 20
B3 | 19.5

molecular target: CaBzz1-D1; assay: as above
Summary of the method: as §1

Binder | SPOT peptide array binding signal intensity
B1 | 85
B2 | 32
B3 | 93

molecular target: CaBzz1-D2; assay: as above
Summary of the method: as §1

Binder | SPOT peptide array binding signal intensity
B1 | 57.5
B2 | ≤ 0
B3 | 96.5

molecular target: CaCyk3; assay: as above
Summary of the method: as §1

Binder | SPOT peptide array binding signal intensity
B1 | 8
B2 | 3
B3 | ≤ 0

molecular target: CaFus1; assay: as above
Summary of the method: as §1

Binder | SPOT peptide array binding signal intensity
B1 | 1020
B2 | 102
B3 | 80

molecular target: CaHof1; assay: as above
Summary of the method: as §1

Binder | SPOT peptide array binding signal intensity
B1 | 1
B2 | ≤ 0
B3 | 0.5

molecular target: CaHse1; assay: as above
Summary of the method: as §1

Binder | SPOT peptide array binding signal intensity
B1 | 156
B2 | 2.5
B3 | 37

molecular target: CaLsb1; assay: as above
Summary of the method: as §1

Binder | SPOT peptide array binding signal intensity
B1 | 0.5
B2 | 0.25
B3 | 1

molecular target: CaLsb4; assay: as above
Summary of the method: as §1

Binder | SPOT peptide array binding signal intensity
B1 | 390
B2 | 27.5
B3 | 3500

molecular target: CaMyo5; assay: as above
Summary of the method: as §1

Binder | SPOT peptide array binding signal intensity
B1 | 95.5
B2 | 296
B3 | 4.75

molecular target: CaNbp2; assay: as above
Summary of the method: as §1

Binder | SPOT peptide array binding signal intensity
B1 | 340
B2 | 88.5
B3 | 2

molecular target: CaRvs167; assay: as above
Summary of the method: as §1

Binder | SPOT peptide array binding signal intensity
B1 | 33.3
B2 | 1.33
B3 | 1970

molecular target: CaRvs167-3; assay: as above
Summary of the method: as §1

Binder | SPOT peptide array binding signal intensity
B1 | 6.5
B2 | 2.5
B3 | ≤ 0

molecular target: CaSho1; assay: as above
Summary of the method: as §1

Binder | SPOT peptide array binding signal intensity
B1 | 1290
B2 | 25
B3 | 13

molecular target: CaSla1-D1-D2; assay: as above
Summary of the method: as §1

Binder | SPOT peptide array binding signal intensity
B1 | 136
B2 | 34
B3 | 32

molecular target: CaSla1-D3; assay: as above
Summary of the method: as §1

Binder | SPOT peptide array binding signal intensity
B1 | 157
B2 | 25.8
B3 | ≤ 0

molecular target: ScAbp1; assay: as above
Summary of the method: as §1

Binder | SPOT peptide array binding signal intensity
B1 | 3
B2 | ≤ 0
B3 | 21.5

molecular target: ScBbc1; assay: as above
Summary of the method: as §1

Binder | SPOT peptide array binding signal intensity
B1 | ≤ 0
B2 | ≤ 0
B3 | 18.8

molecular target: ScBem1-D1; assay: as above
Summary of the method: as §1

Binder | SPOT peptide array binding signal intensity
B1 | ≤ 0
B2 | 1
B3 | ≤ 0

molecular target: ScBzz1-D1; assay: as above
Summary of the method: as §1

Binder | SPOT peptide array binding signal intensity
B1 | 2
B2 | ≤ 0
B3 | 61.5

molecular target: ScBzz1-D2; assay: as above
Summary of the method: as §1

Binder | SPOT peptide array binding signal intensity
B1 | 10.5
B2 | 2.5
B3 | 17.5

molecular target: ScCyk3; assay: as above
Summary of the method: as §1

Binder | SPOT peptide array binding signal intensity
B1 | 5
B2 | 2.5
B3 | ≤ 0

molecular target: ScFus1; assay: as above
Summary of the method: as §1

Binder | SPOT peptide array binding signal intensity
B1 | 414
B2 | ≤ 0
B3 | 2.5

molecular target: ScHof1; assay: as above
Summary of the method: as §1

Binder | SPOT peptide array binding signal intensity
B1 | 88.2
B2 | 144
B3 | 3.25

molecular target: ScHse1; assay: as above
Summary of the method: as §1

Binder | SPOT peptide array binding signal intensity
B1 | 130
B2 | 47
B3 | 3

molecular target: ScLsb1; assay: as above
Summary of the method: as §1

Binder | SPOT peptide array binding signal intensity
B1 | 11
B2 | 0.75
B3 | 268

molecular target: ScLsb2; assay: as above
Summary of the method: as §1

Binder | SPOT peptide array binding signal intensity
B1 | ≤ 0
B2 | ≤ 0
B3 | 31

molecular target: ScLsb3; assay: as above
Summary of the method: as §1

Binder | SPOT peptide array binding signal intensity
B1 | 184
B2 | 6.5
B3 | 6600

molecular target: ScLsb4; assay: as above
Summary of the method: as §1

Binder | SPOT peptide array binding signal intensity
B1 | 140
B2 | ≤ 0
B3 | 3830

molecular target: ScMyo3; assay: as above
Summary of the method: as §1

Binder | SPOT peptide array binding signal intensity
B1 | 28.5
B2 | 867
B3 | ≤ 0

molecular target: ScMyo5; assay: as above
Summary of the method: as §1

Binder | SPOT peptide array binding signal intensity
B1 | 10.5
B2 | 308
B3 | 3.25

molecular target: ScNbp2; assay: as above
Summary of the method: as §1

Binder | SPOT peptide array binding signal intensity
B1 | 252
B2 | 23
B3 | 5

molecular target: ScPex13; assay: as above
Summary of the method: as §1

Binder | SPOT peptide array binding signal intensity
B1 | 221
B2 | 772
B3 | 882

molecular target: ScRvs167; assay: as above
Summary of the method: as §1

Binder | SPOT peptide array binding signal intensity
B1 | 11.3
B2 | 0.333
B3 | 2350

molecular target: ScSho1; assay: as above
Summary of the method: as §1

Binder | SPOT peptide array binding signal intensity
B1 | 528
B2 | 41
B3 | 40.5

molecular target: ScSla1-D1-D2; assay: as above
Summary of the method: as §1

Binder | SPOT peptide array binding signal intensity
B1 | 60
B2 | ≤ 0
B3 | 17

molecular target: ScSla1-D3; assay: as above
Summary of the method: as §1

Binder | SPOT peptide array binding signal intensity
B1 | 290
B2 | 7.5
B3 | ≤ 0

molecular target: SpAbp1-D1; assay: as above
Summary of the method: as §1

Binder | SPOT peptide array binding signal intensity
B1 | ≤ 0
B2 | 2
B3 | 97

molecular target: SpBbc1; assay: as above
Summary of the method: as §1

Binder | SPOT peptide array binding signal intensity
B1 | ≤ 0
B2 | 1.5
B3 | 0.25

molecular target: SpBzz1-D1; assay: as above
Summary of the method: as §1

Binder | SPOT peptide array binding signal intensity
B1 | 205
B2 | 236
B3 | 286

molecular target: SpBzz1-D2; assay: as above
Summary of the method: as §1

Binder | SPOT peptide array binding signal intensity
B1 | 10.5
B2 | 1.5

molecular target: SpCyk3; assay: as above
Summary of the method: as §1

Binder | SPOT peptide array binding signal intensity
B1 | 1
B2 | 1

molecular target: SpHof1; assay: as above
Summary of the method: as §1

Binder | SPOT peptide array binding signal intensity
B1 | 30.2
B2 | 4

molecular target: SpHof1-2; assay: as above
Summary of the method: as §1

Binder | SPOT peptide array binding signal intensity
B1 | 72.2
B2 | 9.5

molecular target: SpHof1-3; assay: as above
Summary of the method: as §1

Binder | SPOT peptide array binding signal intensity
B1 | 18
B2 | 7

molecular target: SpHse1; assay: as above
Summary of the method: as §1

Binder | SPOT peptide array binding signal intensity
B1 | 289
B2 | 70.8

molecular target: SpLsb1; assay: as above
Summary of the method: as §1

Binder | SPOT peptide array binding signal intensity
B1 | ≤ 0
B2 | ≤ 0

molecular target: SpLsb4; assay: as above
Summary of the method: as §1

Binder | SPOT peptide array binding signal intensity
B1 | 658
B2 | 51.5

molecular target: SpMyo1; assay: as above
Summary of the method: as §1

Binder | SPOT peptide array binding signal intensity
B1 | 91.5
B2 | 775

molecular target: SpNbp2; assay: as above
Summary of the method: as §1

Binder | SPOT peptide array binding signal intensity
B1 | 130
B2 | 7

molecular target: SpPex13; assay: as above
Summary of the method: as §1

Binder | SPOT peptide array binding signal intensity
B1 | 38
B2 | 9.5

molecular target: SpRvs167; assay: as above
Summary of the method: as §1

Binder | SPOT peptide array binding signal intensity
B1 | 59
B2 | 24.5

molecular target: SpSla1-D1-D2; assay: as above
Summary of the method: as §1

Binder | SPOT peptide array binding signal intensity
B1 | 4
B2 | 3

molecular target: SpSla1-D3; assay: as above
Summary of the method: as §1

Binder | SPOT peptide array binding signal intensity
B1 | 133
B2 | 6
